A selection: hits, their analogues and other compounds. The true share with any hit is near 3.5%.
Anthrax LF inh2: anthrax lethal factor protease inhibition; P15917; multiplex microsphere protease cleavage assay, LF; inhibition, % at 10 µM; hit rate 0.12% among 360,000; note: plate controls were buffer without enzyme for full effect and enzyme alone for no effect
BoNT-F LC inh: inhibitors of Botulinum neurotoxin F light chain protease. Multiplex microsphere protease cleavage assay, flow cytometry. inhibition, % at 10 µM. hit rate 0.22% among 360,000; in the data active = inhibition above about 35%, passing the limit was not always enough; inconclusive = no clear call, values can overlap the other calls; note: plate controls were buffer without enzyme for full effect and enzyme alone for no effect
Autofluor counter: counter-screen for toxin protease inhibitors: compound fluorescence; compound autofluorescence counterscreen, microsphere flow cytometry; active compounds read high; fluorescence intensity (concentration not given with the values); hit rate 3.1% among 360,000; AID 624483; in the data active = fluorescence intensity above about 16000; inconclusive = no clear call, values can overlap the other calls
BoNT-A LC inh2: inhibitors of Botulinum neurotoxin A light chain protease; inhibition, % at 10 µM; hit rate 0.17% among 360,000; multiplex microsphere protease substrate cleavage, flow cytometry; AID 588499; note: plate controls were buffer without enzyme for full effect and enzyme alone for no effect
* marks the source's active call; other numbers are inactive results; u = inconclusive. Cut-off read from the data, not from the text of the source, unless noted: active = inhibition above about 30%; inconclusive = no clear call, values can overlap the other calls; inactive = below that.

SMILES | Anthrax LF inh2 | BoNT-F LC inh | Autofluor counter | BoNT-A LC inh2
C=CCc1cccc(CNc2nc3ccccc3n2C(C)C)c1O | -4 | -3 | 23489* | u
Cc1ccccc1NC(=O)CC1C(=O)Nc2ccccc2N1CC(=O)N(C)C1CCS(=O)(=O)C1 (stereo not drawn) | 3 | 6 | 8494 | 3
COc1cccc2c1OC[C@@H](CO)[C@H]2N(C)C(=O)Nc1ccc(Cl)cc1 | -1 | 10 | 21011* | 6
Cc1ccccc1CN1CCN(CC(=O)NCc2ccccc2)C1=O | -1 | -2 | 20841* | -3
O=C(CCCC(=O)OCC(Cl)=C(Cl)Cl)Nc1cccc(F)c1 | -3 | 0 | 22287* | 1
COc1ccc(C(=O)OCC(=O)NCC2CCCCC2)c(OC)c1 | 9 | 2 | u | 3
Cc1ccc(S(=O)(=O)NCC(=O)OCC(=O)N2CCN(C(=O)c3ccco3)CC2)cc1C | 4 | -3 | 5243 | 1
C=C(C)CSc1nnc2n(C)c(=O)c3c4c(sc3n12)CCC4 | -4 | 10 | 9500 | 1
COc1cc(C2C(C#N)=C(N)Oc3cc(C)n(CCc4ccccc4)c(=O)c32)cc2c1OCO2 (stereo not drawn) | 1 | -18 | 2999 | 0
CCC(C)(C)C(=O)Nc1nnc(CCc2ccccc2)s1 | -1 | 36* | 3221 | -1
Cc1ccccc1NC(=S)N(CCN(C)C)C(C)c1ccccn1 (stereo not drawn) | -12 | 7 | 19817* | 6
CCCCC(=O)NC(=S)Nc1ccccc1C(=O)Nc1ccccc1 | -9 | 15 | 17346* | u
COc1ccc(N(CC(=O)N2CCN(Cc3ccccc3)CC2)S(C)(=O)=O)cc1OC | -11 | -1 | 3126 | -3
COc1ccc(N2CC(C(=O)NCCc3ccc(OC)c(OC)c3)CC2=O)cc1 (stereo not drawn) | -4 | -5 | 22233* | 0
CC(C)CNC(=O)CSc1nc(-c2cccs2)cc(C(F)(F)F)n1 | -7 | 38* | 3637 | 0
CCN1CCN(C(c2cccs2)C(C)NC(=O)c2ccccc2)CC1 (stereo not drawn) | 4 | 6 | 5988 | 0
Cc1ccccc1-c1nc(CN2CCC(C(=O)NCc3cccnc3)CC2)c(C)o1 | -8 | -3 | 22517* | u
CN(Cc1nc(-c2ccccn2)no1)S(=O)(=O)c1ccc(Cl)cc1 | 1 | 4 | 21655* | 4
COc1ccc(C)cc1N1CC(C(=O)OCc2nc(N)nc(Nc3ccccc3C)n2)CC1=O (stereo not drawn) | 0 | 4 | 5778 | 1
Cc1ccc(CN2CC(N3CCCCC3)CS2(=O)=O)cc1 (stereo not drawn) | 3 | 8 | 6236 | 0
COc1ccc(S(=O)(=O)N2CCN3CCCC3C2)cc1 (stereo not drawn) | 8 | -2 | 3997 | -2
C=CCNC(=O)c1ccc2nc(-c3ccccc3)c(-c3ccccc3)nc2c1 | 1 | -14 | 3442 | 2
Cc1ccnc(Nc2ccc(CCO)cc2)n1 | 4 | -4 | 6005 | 1
COc1ccc(NC(=O)CC2CC3CCC2C3)cc1S(=O)(=O)N1CCOCC1 (stereo not drawn) | -3 | -1 | 3874 | 1
CN1CCN(c2ccc(NC(=O)c3ccc(-c4ccc(Cl)cc4)o3)cc2)CC1 | -7 | -18 | 5881 | -2
SMILES | Anthrax LF inh2 | BoNT-F LC inh | Autofluor counter | BoNT-A LC inh2
Cc1ccccc1NC(=O)c1ccc(C)c(S(=O)(=O)Nc2ccccn2)c1 | -18 | 16 | 18024* | 11
O=C(Cn1ccc2ccccc2c1=O)NCC(=O)N1CCN(c2ccc(F)cc2)CC1 | -3 | 1 | 4456 | 0
CC1CCN(C(=O)Cn2c(=O)n(CCCC(=O)NCc3ccco3)c(=O)c3sccc32)CC1 | 9 | -13 | 3601 | -1
CCc1cccc2c(C(=O)CSc3nnc(-c4ccoc4C)n3C)c[nH]c12 | -4 | 1 | 22498* | 3
CC(C)(C)NC(=O)COc1ccc(-c2ccccc2)cc1 | -5 | -6 | 17169* | -3
Cc1ccc(C2Nc3ccc4ccccc4c3C3=C2C(=O)CC(C)(C)C3)o1 (stereo not drawn) | -8 | 1 | 21585* | 3
O=C(Nc1ccccc1)N1CCNCC1 | -5 | -3 | 3577 | -1
CC(=O)N1c2ccccc2S(=O)(=O)c2c1ccc1ccccc21 | 8 | 7 | 4186 | 0
O=C(Cc1ccccc1)N1CCC(c2nc(-c3ccc(F)cc3)no2)CC1 | -10 | 12 | 16726* | 10
O=C1c2cc3c(cc2CCC1c1ccc2c(c1)OCO2)OCO3 (stereo not drawn) | 1 | 4 | 3425 | 0
COc1ccc(-c2nc3nc(C)cc(=O)n3[nH]2)cc1 | -3 | -1 | 5733 | 0
Cc1ccc(NS(=O)(=O)c2ccc3c(c2)CC(=O)N3)cc1F | -3 | -1 | 3900 | 0
O=C(CNS(=O)(=O)c1ccc(Br)s1)NCc1ccccc1 | 19 | 3 | 3043 | 0
CCOC(=O)C1C(c2ccccc2)C(C(=O)OCC)C1c1ccccc1 (stereo not drawn) | 1 | -7 | 9355 | 0
CCN(CCO)c1cc(Cl)nc(SC)n1 | -2 | -7 | 24730* | -4
CC(=O)Nc1ccc(C2=CC(=O)CC(C)(C)C2)cc1 | 5 | -3 | 3960 | 0
Cc1nc2ccccc2c(=O)n1-c1cccnc1 | -2 | 4 | 21722* | u
CCOC(=O)c1cc(NC(=O)c2ccoc2C)cc(C(=O)OCC)c1 | -3 | 0 | 23038* | u
CC1(C(=O)Nc2ccc3c(c2)OCCO3)CCN1C(=O)c1cccc(F)c1 (stereo not drawn) | 0 | -4 | 4027 | 0
O=C(CSc1nc2ccccc2c(=O)n1NC(=O)Cc1ccccc1)NCc1ccccc1 | 0 | -7 | 23372* | -2
CS(=O)(=O)NCc1ccc(C(=O)NCCOc2ccccc2)cc1 | -18 | 21 | 17640* | 17
Cc1ccc(C(=O)Nc2ccc(CC(=O)O)cc2)o1 | -12 | 7 | 18362* | 4
CCOc1ccc(S(=O)(=O)N(C)CC(=O)NC2CCCC2)cc1 | -4 | -2 | 5035 | -1
COc1ccc(OC)c(NS(=O)(=O)c2ccc(-c3coc(C)n3)cc2)c1 | -3 | 1 | 3843 | 2
Cc1ccccc1NC(=S)NCc1ccc2c(c1)cc(C)n2C | 0 | -20 | 4862 | 12
SMILES | Anthrax LF inh2 | BoNT-F LC inh | Autofluor counter | BoNT-A LC inh2
O=C(O)C1CCCCC1C(=O)Nc1cccc2ccccc12 (stereo not drawn) | -6 | 6 | 20285* | 6
CCC(CC)C(=O)Nc1cccc(C(=O)Nc2ccc(S(=O)(=O)Nc3ccc(C)cc3)cc2)c1 | 1 | -4 | 22769* | 0
Cc1cc(C)n(CC(=O)NNC(=O)c2ccc(OC(F)(F)F)cc2)n1 | 3 | 8 | 2999 | 0
Cc1nn(CC(C)C)c(=S)[nH]c1=O | -1 | -6 | 23998* | u
CCn1c(Cc2ccccc2)nnc1SCC(=O)c1c(N)n(C2CC2)c(=O)[nH]c1=O | -3 | -4 | 2912 | 1
Cc1ccc(C(=O)N2CCSCC2)cc1 | -3 | 0 | 20353* | 1
CCn1c(SCC(=O)NC2CC2)nnc1-c1cccs1 | 2 | 7 | 7427 | 3
COc1cc(/C=C2\C(=N)N3N=C(S(C)(=O)=O)SC3=NC2=O)cc(OC)c1OCCOc1ccccc1C | -9 | u | 3773 | 0
O=C(Nc1ccc2c(c1)OCO2)C1Cc2c(-c3ccc(Cl)cc3)ccnc2O1 (stereo not drawn) | -10 | -14 | 3810 | -1
CC(OC(=O)C1CC1)C(=O)Nc1cccc(S(=O)(=O)N2CCOCC2)c1 (stereo not drawn) | 5 | -1 | 2932 | 0

Source: PubChem (NMMLSC)
